Rab9 promoter act = Rab9 promoter activation; Potency, µM (doses to about 9.22 µM), inactives show at the highest dose activation, negative = inhibition, most hits filed as activators; Huh7 Rab9 promoter-luciferase reporter, luminescence, 24 h; 2.8% of 320,000 active; AID 485297; note: % of control where 0% means no effect; nearly all actives have a fitted effect of over 60% in size
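Quantitative HTS format; Huh7 Rab9-luciferase reporter cells (1500/well) receive compound 2 h post-plating, incubate 24 h at 37 °C, then get luciferase reagent for 10 min before luminescence reading.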
Luc counter = blocks Kinase-Glo luciferase, a counter-screen artifact. Q27757. Kinase-Glo luciferase, ATP luminescence, 8 min. Potency, µM (series often up to 38.3 µM), inactives show at the highest dose activity change, negative = inhibition, actives largely listed as inhibitors. AID 1379. 0.28% of 200,000 active; note: % is set by controls: 0 for no effect and ±100 for the full control effect; nearly all actives have a fitted effect of over 60% in size
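Recombinant Kinase-Glo luciferase, 10 uM ATP (linear range), luciferin; imidazole pH 7.2 / KCl / MgCl2 / Tween / BSA buffer; 8 min RT; luminescence.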
NPC1 promoter act = NPC1 promoter activation; Potency, µM (titrated, usually from 9.22 µM), for inactives: top-dose activation, actives largely listed as activators; 2.4% of 320,000 active; Huh7 NPC1 promoter luciferase reporter, 24 h; note: % of control where 0% means no effect; nearly all actives have a fitted effect of over 60% in size
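Stable NPC1-promoter luciferase Huh7 line; cpd (DMSO) 24 h, 37 °C, 5% CO2; Amplite luciferase reagent 10 min RT; luminescence readout. qHTS format.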
SMN2 splice enh = enhancers of SMN2 splice variant expression | 2.8% of 210,000 active | AID 1458 | HEK293 SMN2-luciferase splicing reporter, luminescence, 30-36 h | Potency, µM (series often up to 46.1 µM), without a hit: at the top dose activity change, positive = activation, actives largely listed as activators; note: % of control where 0% means no effect; nearly all actives have a fitted effect of over 55% in size
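qHTS luciferase splicing reporter: luminescence rises when SMN2 exon 7 is included in transfected HEK293 cells. Compound exposure lasted 30-36 h at 37C, with 4.5 mM final sodium butyrate as control, followed by a ONE-Glo read.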
FLuc modulator = inhibits or activates purified firefly luciferase, miR-21 counter-screen. P08659. purified FLuc, Km substrates, luminescence inhibition. Potency, µM (doses to about 57.5 µM), for the others: at the highest dose activity change, negative = inhibition, hits mostly inhibitors. 6.9% of 360,000 active;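 note: plate controls were vehicle for no effect and reference inhibitor for full effect; nearly all actives have a fitted effect of over 55% in size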
Target sequence (P08659 whole entry, looked up): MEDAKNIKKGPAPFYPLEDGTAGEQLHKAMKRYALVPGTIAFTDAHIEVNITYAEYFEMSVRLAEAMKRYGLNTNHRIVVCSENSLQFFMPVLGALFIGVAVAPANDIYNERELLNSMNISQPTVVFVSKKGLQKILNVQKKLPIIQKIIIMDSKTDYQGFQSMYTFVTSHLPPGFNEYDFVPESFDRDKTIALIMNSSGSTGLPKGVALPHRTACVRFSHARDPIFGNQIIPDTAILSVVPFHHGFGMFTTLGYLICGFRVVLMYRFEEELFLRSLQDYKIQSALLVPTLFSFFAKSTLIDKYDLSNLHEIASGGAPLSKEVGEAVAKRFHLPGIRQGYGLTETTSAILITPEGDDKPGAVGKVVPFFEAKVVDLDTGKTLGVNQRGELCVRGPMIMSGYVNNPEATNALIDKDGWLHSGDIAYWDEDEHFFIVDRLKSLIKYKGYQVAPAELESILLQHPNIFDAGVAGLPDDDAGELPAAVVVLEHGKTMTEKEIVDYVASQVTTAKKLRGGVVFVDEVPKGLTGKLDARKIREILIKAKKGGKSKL
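Purified P. pyralis luciferase, 10 nM final, with Km-level 10 uM D-luciferin and 10 uM ATP in 50 mM Tris acetate pH 7.5, 10 mM Mg acetate, 0.01% Tween-20, 0.05% BSA; 6-point qHTS titration about 60 µM downward; luminescence read.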
Active calls of the source: *; ? = inconclusive; . = no result given; [ ] = another dose, or the depositor's remark. In the library only some 7.3% were active in any assay of this set; here they are far more common. Calls come from the whole dose curve; as a rule, active = well fitted curve in the direction sought with a large enough effect; inconclusive = small, poorly fitted or top-dose-only effect, or another doubt; inactive = no such curve, though single readings can be large; an effect the other way counts as inactive or inconclusive. Potency is the fitted concentration of half-maximal effect.

SMILES	Rab9 promoter act	Luc counter	NPC1 promoter act	SMN2 splice enh	FLuc modulator
CC(=O)N1CCN(c2ccc(NC(=O)c3ccc4ccccc4c3)cc2)CC1	?	.	25.4%	.	-11.5%
Cc1c(C(=O)N2CCC(C)CC2)c(S(=O)(=O)NCc2ccc(Cl)cc2)c(C)n1C	.	.	.	.	4.5%
O=C(Nc1ccc(-c2noc(CCc3ccccc3)n2)cc1)c1ccco1	1.12µM*	-13.5%	1.26µM*	2.82µM*	4.26µM*
CCC(=O)N1CCc2cc(Br)cc(S(=O)(=O)N3CCCC(C(=O)Nc4ccc(C)c(F)c4)C3)c21 (stereo not drawn)	.	.	.	2.8%	-12.2%
Cc1cccc(Cn2c(C)c(CNC3CCCCC3)c(C(=O)O)c2C)c1	.	.	.	2.3%	2.1%
COc1ccc(CNC(=O)CN2C(=O)COc3ccccc32)c(OC)c1	.	.	.	.	-0.7%
Nc1ccc2nc(CCc3ccccc3)[nH]c2c1	?	-5.3%	19.8%	?	?
CC1CCc2c(sc(NC(=O)c3ccco3)c2C(=O)O)C1 (stereo not drawn)	-48.7%	.	?	.	7.57µM*
Cc1nc2cc(NC(=O)N3c4ccccc4CC3C)ccc2o1 (stereo not drawn)	0.891µM*	-3.1%	0.794µM*	11.2µM*	6.01µM*
CC(C)Cn1c(=O)c2sccc2n2c(CCCC(=O)NCC(C)c3ccccc3)nnc12 (stereo not drawn)	.	.	.	.	4.9%
CCOc1ccc(NC(=O)NC(C)c2c(-n3cccc3)sc3c2CCN(CC)C3)cc1 (stereo not drawn)	.	.	.	.	-1.1%
CCOc1ccc2nc(N3CCCC(C(=O)Nc4cccc(Cl)c4C)C3)sc2c1 (stereo not drawn)	.	.	.	7.94µM*	3.38µM*
CCCCN1C2=NCCCN2c2ccccc21	-0.7%	-5.6%	0.1%	-0.3%	-1.6%
CCOc1ccc(OCC)c(NC(=O)CCc2nc3cccnc3n2-c2ccccc2)c1	.	.	.	-17.6%	5.8%
Cc1cccc(N2CCN(CCNC(=O)Nc3ccc(Cl)cc3)CC2)c1C	.	.	.	1.9%	-15.5%
C=CCc1c(C)nc2cc(-c3ccc(C)cc3)[nH]n2c1=O	?	.	1.58µM*	.	3.01µM*
Cc1cccc(-n2cc(CN3CCCN(C=O)CC3)c(-c3cccc(F)c3)n2)c1	-0.4%	-1.7%	-5.4%	.	13.5µM*
COc1cccc(NC(=O)Nc2ccc3c(c2)N(C)C(=O)CS3)c1	-2.7%	-2.2%	0.1%	14.0%	12µM*
Cc1cc(C)n(-c2nc3ccccc3s2)n1	26.8%	-26.2%	16.8%	.	21.3µM*
Cc1cc(NC(=O)Nc2ccc(C)c(C)c2)no1	?	6.9%	21.4%	.	13.5µM*
Cc1cccc(-n2nnc(C(=O)N3CCc4ccccc4C3)c2N)c1	25.1%	-5.6%	22.9%	-13.2%	15.1µM*
COc1ccccc1C(=O)CSc1nccn1C	26.8%	.	22.8%	.	?
CCN1CCN(c2cc(C)c3cc(NC(=O)c4cccc(OC)c4)ccc3n2)CC1	20.2%	.	16.1%	.	19µM*
COc1cc(OC)cc(C(=O)/C=C2\Sc3ccccc3N2C)c1	?	.	?	.	7.57µM*
O.O.O.O.O.O.O.O=S(=O)([O-])[O-].[Co+2]	.	.	.	2.4%	.
SMILES	Rab9 promoter act	Luc counter	NPC1 promoter act	SMN2 splice enh	FLuc modulator
CCCCCCN(C(=O)CCCCCN1C(=O)NC(c2ccccc2-c2ccccc2)C(C(=O)OCc2ccccc2)=C1C)C(C(=O)NCCCC)c1ccc(OCC(=O)OC)c(C(=O)OC)c1 (stereo not drawn)	.	1.3%	.	-12.0%	.
O=C1c2ccc(O)c(O)c2C(=O)c2c(O)ccc(O)c21	.	-19.5%	.	-16.3%	.
COc1cccc(NC(=O)COC(=O)c2c(C)nn(-c3ccccc3)c2C)c1	0.6%	.	-1.0%	.	21.3µM*
Cc1ccc(NC(=O)NC2CCCCC2)cc1Cl	?	-1.3%	3.16µM*	12.6µM*	?
COc1cc(/C=C2/CCc3ccccc3C2=O)cc(OC)c1OC	-2.1%	0.1%	0.7%	-53.5%	?
Cc1c(O)ccc(/C(Cc2ccc3ccccc3n2)=N\O)c1O	4.8%	-0.8%	4.6%	-12.6%	-0.6%
COc1ccc(/C=C2\N=C(SC)NC2=O)cc1	.	-5.7%	.	1.6%	?
Cc1ccc(O)c(NC(=O)c2cc(-c3ccc4c(c3)OCO4)on2)c1	.	.	.	16.5%	?
O=[N+]([O-])c1ccc(C2=Nc3cc(Cl)ccc3OC2)cc1	20.9%	2.1%	20.9%	-2.1%	15.1µM*
CCN(CC)c1ccc(/C=N/NC(=O)c2ccco2)cc1	?	-15.0%	?	1.58µM*	1.51µM*
C=CCOc1ccc(/C=C2\C(=N)N3N=C(S(=O)(=O)CC)SC3=NC2=O)cc1OC	0.1%	-4.4%	-0.6%	-1.6%	9.53µM*
COc1ccc(NC(=O)c2cc(OC)c(OC)c(OC)c2Br)cc1OC	-11.5%	0.1%	-5.2%	-0.8%	-0.9%
COc1cccc(/C=C2\CCC(C3CCCC3)C2=O)c1 (stereo not drawn)	?	.	?	.	1.69µM*
CCOc1ccc(NC(=O)CN2C(=O)CSC(C)C2=O)cc1 (stereo not drawn)	-1.5%	-0.5%	-1.4%	9.0%	16.9µM*
N#Cc1ccsc1NC(=O)COc1ccc(-c2nnco2)cc1	?	4.9%	?	?	15.1µM*
CC(Nc1ccc(-c2nc(-c3ccncc3)no2)cc1[N+](=O)[O-])c1ccccc1 (stereo not drawn)	.	.	.	.	-7.2%
Cc1ccc(-c2noc(-c3ccccc3C(=O)NCc3ccco3)n2)cc1	16.5%	.	16.2%	.	5.36µM*
O=C(NCCc1ccccc1)c1nc(-c2cccs2)no1	5.62µM*	-0.7%	?	14.1µM*	13.5µM*
CCNc1ccccc(-c2ccc3ccccc3n2)c1=O	?	4.6%	?	11.2µM*	12µM*
NNc1nc2sc3c(c2c(=O)n1-c1ccccc1)CCCC3	0.8%	.	-6.2%	.	12µM*
Cc1ccc(C(=O)Nc2cccc3cccnc23)cc1C	?	.	2.82µM*	.	12µM*
CCOc1ccc(NC(=O)c2ccccc2O)cc1	1.58µM*	-14.9%	1.41µM*	3.16µM*	0.536µM*
c1ccc(CCNc2nc(-c3ccccn3)cs2)cc1	2µM*	-3.5%	3.55µM*	?	6.75µM*
CCCC(=O)OC1(C(=O)CO)CCC2C3CCC4=CC(=O)CCC4(C)C3C(O)CC21C (stereo not drawn)	.	2.8%[39.9 µM]	.	.	.
COc1cccc(CNC(=O)CCn2cccn2)c1	.	.	.	.	-2.2%
SMILES	Rab9 promoter act	Luc counter	NPC1 promoter act	SMN2 splice enh	FLuc modulator
c1ccc(OCc2nc(-c3ccncc3)no2)cc1	?	-1.5%	13.9%	.	?
O=C(Nc1cccc(-c2cnc3ccccc3n2)c1)c1ccco1	3.2%	-3.2%	4.4%	0.3%	?
O=C(O)c1[nH]c2c([N+](=O)[O-])cc([N+](=O)[O-])cc2c1C(=O)O	.	-3.7%[7.66 µM]	.	-1.3%[9.22 µM]	.
O=C(CSc1ncnc2ccccc12)Nc1ccc2c(c1)OCCO2	13.5%	0.0%	-0.3%	-0.5%	16.9µM*
COc1ccc(-c2nc(SCC(=O)Nc3ccc4c(c3)OCCO4)c(-c3ccc(F)cc3)[nH]2)cc1OC	.	.	.	15.2%	6.75µM*
Cc1ccccc1Nc1nc(-c2sc(NC(=O)c3ccccc3)nc2C)cs1	-4.2%	-8.4%	0.7%	1.9%	8.49µM*
CC(C)(C)c1ccc(C(=O)Nc2cccc(-n3cnnn3)c2)cc1	?	.	?	.	0.601µM*
COc1cccc(-c2nnc(NC(=O)c3ccco3)s2)c1	2.24µM*	.	2.24µM*	.	7.57µM*
COC(=O)c1ccc2nc(NC(=O)CSCC(=O)OCC(=O)c3ccccc3)sc2c1	11.4%	-1.3%	11.3%	2.4%	16.9µM*
